Measurements as given in the supplement of paper PMC13380429.

Test system: Vero E6 infected with SARS-CoV-2
Test: inhibition of SARS-CoV-2 cytopathic effect; higher = more antiviral protection, active = above 15
Settings: 48 h

Measured: inhibition of SARS-CoV-2 cytopathic effect

O=C1N(c2ccccc2)c2ccccc2C1(Cc1ccncc1)Cc1ccncc1 [linopirdine]
inactive: 1 nM 2.06% | 8.33 nM 0.32% | 100 nM 1.23% | 833.33 nM -0.29% | 10000 nM 1.14%

CN1C(C)(C)CCCC1(C)C [pempidine]
inactive: 1 nM -2.83% | 8.33 nM -0.7% | 100 nM -4.34% | 833.33 nM -1.68% | 10000 nM -2.1%

CC(=O)Oc1ccccc1C(=O)O [aspirin]
inactive: 1 nM -5.74% | 8.33 nM -5.82% | 100 nM -7.3% | 833.33 nM -5.09% | 10000 nM -12.8%

NS(=O)(=O)NCc1csc2ccccc12
inactive: 1 nM 3.48% | 8.33 nM -0.74% | 100 nM -0.43% | 833.33 nM 3.95% | 10000 nM 2.4%

Fc1ccc(-c2cncc(CN3CCN(c4cccc5c4OCCO5)CC3)c2)cc1 [adoprazine]
inactive: 1 nM -1.19% | 8.33 nM -1.15% | 100 nM 2.28% | 833.33 nM 1.56% | 10000 nM 0.22%

C[C@H]1O[C@@H](O[C@H]2[C@@H](O)C[C@H](O[C@H]3[C@@H](O)C[C@H](O[C@H]4CC[C@@]5(C)[C@H](CC[C@@H]6[C@@H]5C[C@@H](O)[C@]5(C)[C@@H](C7=CC(=O)OC7)CC[C@]65O)C4)O[C@@H]3C)O[C@@H]2C)C[C@H](O)[C@@H]1O [digoxin]
inactive: 1 nM -0.14% | 8.33 nM -0.96% | 100 nM -7.12% | 833.33 nM -13.3% | 10000 nM -14.5%

COCC1=C(C(=O)O)N2C(=O)[C@@H](NC(=O)/C(=N\OC)c3csc(N)n3)[C@H]2SC1 [cefpodoxime]
inactive: 1 nM -1.12% | 8.33 nM -1.09% | 100 nM -1.76% | 833.33 nM -0.98% | 10000 nM -1.12%

CC(C)OC(=O)[C@H](C)N[P@@](=O)(OC[C@H]1O[C@@H](n2ccc(=O)[nH]c2=O)[C@](C)(F)[C@@H]1O)Oc1ccccc1
inactive: 1 nM 2.14% | 8.33 nM -0.76% | 100 nM -2.61% | 833.33 nM -0.19% | 10000 nM 0.32%

O=C(Nc1c(Cl)cncc1Cl)c1ccc(OC(F)F)c(OCC2CC2)c1 [roflumilast]
inactive: 1 nM -0.45% | 8.33 nM 1.68% | 100 nM 0.72% | 833.33 nM -0.19% | 10000 nM 0.85%

CCOC(=O)COc1ccc2c(=O)cc(-c3ccccc3)oc2c1 [efloxate]
inactive: 1 nM -1.98% | 8.33 nM 0.67% | 100 nM 0.32% | 833.33 nM -1.24% | 10000 nM -0.78%

C[C@H](CCC(=O)NCCS(=O)(=O)O)[C@H]1CC[C@H]2[C@@H]3[C@H](O)C[C@@H]4C[C@H](O)CC[C@]4(C)[C@H]3C[C@H](O)[C@]12C [taurocholate]
inactive: 1 nM -8.93% | 8.33 nM -4.1% | 100 nM -6.72% | 833.33 nM -7.82% | 10000 nM -8.38%

CCCCC(F)(F)[C@@]1(O)CC[C@H]2[C@@H](CC(=O)[C@@H]2CCCCCCC(=O)O)O1 [lubiprostone]
inactive: 1 nM -0.41% | 8.33 nM -0.13% | 100 nM -0.73% | 833.33 nM -1.89% | 10000 nM -0.01%

O=C(CCBr)N1CC[N+]2(CC1)CC[N+]1(CCN(C(=O)CCBr)CC1)CC2 [spirobromin]
inactive: 1 nM -0.01% | 8.33 nM -0.86% | 100 nM -0.61% | 833.33 nM -2.75% | 10000 nM -3.3%

O=C(O)C1=CCCN(CCON=C(c2ccccc2)c2ccccc2)C1
inactive: 1 nM -1.65% | 8.33 nM 0.36% | 100 nM 0.96% | 833.33 nM 0.86% | 10000 nM 2.06%

O=C(NC[C@H](O)CN1CCc2ccccc2C1)c1cc(NC2COC2)ncn1
inactive: 1 nM -3.14% | 8.33 nM -1.3% | 100 nM -2.1% | 833.33 nM -3.82% | 10000 nM -1.65%

O=C(CCCN1CCN(c2ccccn2)CC1)c1ccc(F)cc1 [azaperone]
inactive: 1 nM 0% | 8.33 nM -7.58% | 100 nM -6.03% | 833.33 nM -5.15% | 10000 nM 0.26%

CC(=O)N(C)c1cc(-c2ccnc3c(C(=O)c4cccs4)cnn23)ccc1F [lorediplon]
inactive: 1 nM 0.42% | 8.33 nM -0.41% | 100 nM 1.97% | 833.33 nM 1.05% | 10000 nM 1.78%

C=CC(=O)Nc1ccc2ncnc(Nc3ccc(OCc4cccc(F)c4)c(Cl)c3)c2c1
inactive: 1 nM -1.9% | 8.33 nM 1.55% | 100 nM -0.97% | 833.33 nM -0.61% | 10000 nM -3.89%

O=C1c2ccccc2C(Cc2ccncc2)(Cc2ccncc2)c2ccccc21
inactive: 1 nM 1.49% | 8.33 nM -1.95% | 100 nM -1.48% | 833.33 nM -2.88% | 10000 nM -3.65%

NC[C@@H](O)CC(=O)O [aminohydroxybutyric-acid]
inactive: 1 nM -3.49% | 8.33 nM -1.06% | 100 nM -2.52% | 833.33 nM -2.28% | 10000 nM -0.71%
